# NPR1 antag: antagonists of human natriuretic peptide receptor Npr1; P16066; HEK293 hNpr1 GloSensor cGMP, ANP-stimulated luminescence; Potency, µM (top dose mostly 46.3 µM), hits mostly inhibitors; 1.6% of 76,000 active; calls by dose curve; also: nearly all actives have a fitted effect of over 60% in size
# Target sequence (P16066 whole entry, looked up): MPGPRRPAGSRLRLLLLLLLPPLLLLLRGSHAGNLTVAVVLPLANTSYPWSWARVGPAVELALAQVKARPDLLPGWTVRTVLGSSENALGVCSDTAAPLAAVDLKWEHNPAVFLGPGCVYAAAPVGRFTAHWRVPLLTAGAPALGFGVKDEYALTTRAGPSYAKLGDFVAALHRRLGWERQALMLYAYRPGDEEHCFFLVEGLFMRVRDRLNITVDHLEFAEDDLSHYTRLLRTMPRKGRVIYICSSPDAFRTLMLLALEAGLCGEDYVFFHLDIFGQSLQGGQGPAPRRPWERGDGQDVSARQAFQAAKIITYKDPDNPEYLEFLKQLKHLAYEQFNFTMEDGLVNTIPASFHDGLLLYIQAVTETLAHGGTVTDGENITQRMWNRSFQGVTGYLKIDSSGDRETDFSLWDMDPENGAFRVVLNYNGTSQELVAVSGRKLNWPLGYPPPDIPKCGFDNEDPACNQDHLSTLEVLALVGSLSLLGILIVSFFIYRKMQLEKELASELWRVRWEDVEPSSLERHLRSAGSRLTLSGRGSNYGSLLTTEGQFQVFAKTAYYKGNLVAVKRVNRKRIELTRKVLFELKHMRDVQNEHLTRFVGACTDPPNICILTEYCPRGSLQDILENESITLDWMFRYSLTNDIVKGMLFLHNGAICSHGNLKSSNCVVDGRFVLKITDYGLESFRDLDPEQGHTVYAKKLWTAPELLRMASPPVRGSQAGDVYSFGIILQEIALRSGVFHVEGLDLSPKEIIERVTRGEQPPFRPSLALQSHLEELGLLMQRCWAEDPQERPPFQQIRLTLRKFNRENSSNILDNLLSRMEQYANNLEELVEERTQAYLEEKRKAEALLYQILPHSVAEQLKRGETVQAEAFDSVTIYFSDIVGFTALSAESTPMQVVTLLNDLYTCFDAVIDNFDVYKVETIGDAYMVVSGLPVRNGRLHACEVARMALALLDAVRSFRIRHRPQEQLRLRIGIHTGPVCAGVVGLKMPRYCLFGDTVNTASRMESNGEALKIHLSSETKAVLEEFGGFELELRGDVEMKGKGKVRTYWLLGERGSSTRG
#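 Compound pre-incubated 30 min at room temperature on GloSensor-loaded HEK293 cells stably carrying hNpr1 and the pGS-40F cGMP biosensor. Stimulation uses hNppA at 0.1 nM final; luminescence is taken at baseline and 20 min post-agonist.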
# HEK cytotox: kills HEK 293 cells | AID 1345083 | HEK 293 viability, ATP luminescence (CellTiter-Glo), 48-72 h | 6.6% of 94,000 active | Potency, µM (doses to about 115 µM), usual class: inhibitors; also: nearly all actives have a fitted effect of over 60% in size
#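 Read-out: CellTiter-Glo ATP luminescence. Cells: HEK 293, 250 cells/well. Exposure: 48 or 72 hr, 37 degree Celsius.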
# NIH3T3 tox: kills NIH 3T3 cells. AID 1345082. Potency, µM (series often up to 96.7 µM), hits mostly inhibitors. NIH 3T3 viability, CellTiter-Glo ATP luminescence, 48-72 h. 4.3% of 94,000 active; also: nearly all actives have a fitted effect of over 55% in size
#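 Viability of NIH 3T3 cells after 48 or 72 hr compound treatment at 37 °C was assessed by CellTiter-Glo, with luminescence imaged following a 10 min room-temperature step.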
# Luciferase inh: blocks purified firefly luciferase enzyme activity | purified P. pyralis luciferase, luminescence, biochemical | 2.5% of 76,000 active | Potency, µM (doses to about 115 µM), usual class: inhibitors | P08659; also: nearly all actives have a fitted effect of over 65% in size
#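 Luminescence read by CCD imager after adding enzyme (10nM final) to wells holding compound, titrated in qHTS. Substrates 10uM each D-luciferin and ATP; buffer 50mM Tris acetate pH 7.5, 10mM Mg acetate, Tween-20, BSA.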
# GPT2 inhibitor: blocks human glutamate pyruvate transaminase 2 | Q8TD30 | Recombinant GPT2, coupled pyruvate oxidase/HRP Amplex Red fluorescence | Potency, µM (highest dose often 57.7 µM), hits mostly inhibitors | 0.25% of 100,000 active | AID 1671188; also: nearly all actives have a fitted effect of over 60% in size
#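 GPT2 10ng/uL, a-KG 250uM, L-Ala 2mM, HEPES pH7.5 + 0.0001% Tween; 30 min RT. Then Amplex mix (PO/HRP/ThPP), 30 min RT dark, fluorescence. AOA 50uM used as positive control.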
# A number is an active result; i = inactive; ? = inconclusive; nt = no result given; [ ] = remark or other dose. The list is not random: actives were taken first. Their share in the collection is about 10%. Unless noted, calls follow the shape of the dose curve; as a rule, active = well fitted curve in the direction sought with a large enough effect; inconclusive = small, poorly fitted or top-dose-only effect, or another doubt; inactive = no such curve, though single readings can be large; an effect the other way counts as inactive or inconclusive.
SMILES,NPR1 antag,HEK cytotox,NIH3T3 tox,Luciferase inh,GPT2 inhibitor
O=C(N[C@@H]1CCOC[C@H]1OCCO)c1cc(-c2ccsc2)n[nH]1,i,i,i,i,i
O=C(NCCCc1ccccc1)c1n[nH]c2c1CN(C(=O)c1cccc(Cl)c1)CC2,nt,?,35µM,nt,i
OCC1(CN2CCCC2)CCN(Cc2ccc(Cl)cc2)CC1,i,?,?,i,i
O=C(c1ccccn1)N1CCc2nc(C3CC3)nc(-c3ccc(Cl)cc3)c2C1,nt,i,32µM,nt,i
COc1ccccc1CC(=O)Nc1cnc(-c2cccc(Cl)c2)nc1,i,?,?,13µM,i
CCN1c2cc(C(=O)NCc3ccc(OC)c(OC)c3)ccc2C(=O)N2CCCCCC21 (stereo not given),i,44.7µM,?,i,i
FC(F)(F)c1ccc2nc([C@H]3CCN(C4CCCCC4)C3)[nH]c2c1,i,?,89µM,56µM,i
O=C(NC1CCCCC1)c1ccc2nnc(-c3cc(C(F)(F)F)cc(C(F)(F)F)c3)n2c1,nt,35µM,32µM,nt,i
Cc1nn(-c2ccccc2)c2c1C(C)N(C1CN(C(=O)NC3CCCC3)C1)C2=O (stereo not given),nt,?,28µM,nt,nt
COc1ccc(C(=O)Nc2ccc([C@H]3OCC(=O)N(C(C)C)[C@@H]3CO)cc2)cc1,i,?,?,25µM,i
O=C(NC1CCN(Cc2cccc(-c3cccs3)c2)CC1)c1ccc(Cl)nc1,nt,?,?,nt,i
CCc1ccc(NC(=O)N2CCCC(c3noc(COc4ccccc4F)n3)C2)cc1 (stereo not given),?,?,?,2.2µM,i
COc1cccc(-c2ccc(CN3CCCC(NC(=O)c4ccncc4)C3)cc2)c1 (stereo not given),nt,22µM,?,nt,i
COCCNC(=O)CCC1CCN(C(=O)c2ccccc2Cl)CC1,i,i,i,32µM,i
Cc1nn2c(c1-c1ccccc1OCc1ccccc1)N(Cc1ccccc1O)CCC2,?,?,?,i,i
CN(c1cc(=O)c2ccnc(-c3ccc(F)c(Cl)c3)c2o1)C1CCOCC1,i,i,?,i,i
O=C(Nc1ccc(Cl)cc1)N1CCN(c2ccc3nnc(C4CC4)n3n2)CC1,nt,35.5µM,22.4µM,nt,nt
CC1=C(C(=O)NC(C)(C)C)C(c2ccc(Cl)cc2)N2C(CC(=O)N3CCCC3)=CSC2=N1 (stereo not given),i,?,45µM,i,i
COc1ccc(-c2noc([C@@H]3CCCN3C(=O)c3cc(Cl)ccc3OC)n2)cc1,i,25µM,?,i,i
COC(=O)CNC(=O)C1CCN(C(=O)c2ccc(-c3cccs3)cc2)CC1,nt,i,i,nt,nt
COc1cncc(N2C[C@@H]3[C@H](C2)N(CCOc2ccccc2)C(=O)C(C)(C)[S+]3(=O)[O-])c1,i,?,?,i,10µM
CC(C)c1nc2c(c(-c3ccc(O)cc3)n1)CN(Cc1ccc(F)cc1)CC2,i,89.1µM,?,i,i
Cc1nn2c(c1-c1ccccc1OCc1ccccc1)N(C(=O)CN1CCOCC1)CCC2,i,i,?,i,i
CN(C(=O)c1cnc2n1CCN(CCc1ccccc1)CC2)c1ccccc1,i,?,?,i,i
CC(=O)Nc1cccc(-c2csc(CN3CCCC(C)(NC(C)=O)C3)c2)c1 (stereo not given),i,?,i,i,i
SMILES,NPR1 antag,HEK cytotox,NIH3T3 tox,Luciferase inh,GPT2 inhibitor
Cc1noc(C)c1C(=O)NC1CCN(c2ccc3nnc(C)n3n2)C1 (stereo not given),nt,i,i,nt,nt
N#Cc1ccc(CN2CCC3(CC2)Cc2ccccc2CNC3=O)cc1,nt,?,i,nt,i
Cn1cc(CN2CCOC[C@H]2c2ncc(C(C)(C)C)[nH]2)c2ccccc21,i,63µM,?,i,?
O=C(NC1CCN(Cc2ccc(-c3ccsc3)cc2)C1)c1cccc(Cl)c1 (stereo not given),nt,45µM,?,nt,i
CN(Cc1ccc2nccnc2c1)C(=O)c1ccc(CCC(C)(C)O)cc1,i,?,i,i,?
Cc1cc(=O)n(CC(=O)N2CCCC(C)(Cc3ccc4c(c3)OCO4)C2)nc1C (stereo not given),i,?,i,i,i
O=C(Cc1ccc2c(c1)OCO2)N(Cc1ccncc1)Cc1cccc(OCCc2ccc(F)cc2)c1,?,40µM,35µM,i,i
O=C(c1ccc(Br)o1)N1CCC2(CC1)CC(O)CCO2 (stereo not given),i,i,i,i,i
C=CCN(C)C(=O)[C@@H](C)C1CC[C@@]2(C)Cc3sc(-c4cccnc4)nc3[C@@H](C)[C@@H]2[C@H]1O (stereo not given in full),i,?,?,?,i
CN[C@@H](C)c1nc(C2CCOCC2)nn1CC1CCCCC1,i,i,i,i,i
O=C1[C@@H]2C[C@@H](CN2C2CCCC2)Oc2ccccc2N1Cc1ccccc1,i,100µM,?,i,i
C=CCOc1c(OC)ccc2c1CN(Cc1ccccc1)C(=O)CCN2CC(O)COc1ccc(OC)cc1 (stereo not given),nt,?,40µM,nt,nt
COc1ccc(CC(=O)Nc2ccc([C@H]3OCC(=O)N(C4CCOCC4)[C@@H]3CO)cc2)cc1,i,i,i,i,i
CN1CCN(Cc2cn(Cc3ccccc3)nc2-c2ccc3c(c2)OCO3)CC1,i,?,?,i,?
CC(=O)NC1CC2(CCN(C(=O)CCCNC(=O)OC(C)(C)C)CC2)Oc2ccccc21 (stereo not given),nt,i,i,nt,i
COC[C@@H]1CN(c2ncccn2)C[C@H]1C(=O)Nc1ccc(OC)nc1,i,i,i,i,i
Cc1ccccc1-c1noc(-c2nc(-c3ccncc3)no2)n1,i,i,i,i,i
COc1cccc(-c2ccc(CN3CCCC(NC(=O)c4ccc(C)cc4)C3)cc2)c1 (stereo not given),nt,22µM,?,nt,?
COc1ccc(-c2cnc3[nH]cc(CC(=O)NCCN(C)C)c3c2)cc1,i,100µM,50µM,i,i
Cc1cc(Cn2cc3c4c(cccc42)[C@H](CC(C)C)N[C@H](C(=O)NCc2ccc(C)o2)C3)no1,i,32µM,?,i,?
COCc1cc(N2CCN(Cc3ccccc3C#N)CC2)ncn1,i,i,i,i,i[11.5 µM]
O=C1CN(Cc2cccc(-c3ccsc3)c2)CCN1c1cc(Cl)ncn1,i,79.4µM,?,i,i
Cc1ccccc1[C@H]1C[C@@H](O)[C@@H](O)[C@@H]1NS(=O)(=O)c1ccc(C(F)(F)F)cc1,i,100µM,i,i,i
COc1ccc(C(=O)NC2CCN(c3cc(-c4ccccc4)[nH]n3)C2)cc1F (stereo not given),i,?,?,i,?
O=C(Nc1cnc(-c2ccc(Cl)cc2)nc1)c1cccc(F)c1,i,?,i,7.9µM,i
c1ccc(Nc2cnc3ccc(N4CCOCC4)nn23)cc1,i,112µM,?,i,?
Cc1ccc2nc(C3CCCN(Cc4cccc(-c5cccs5)c4)C3)[nH]c(=O)c2c1 (stereo not given),?,?,?,i,i
CC(C)c1nc2c(c(-c3ccc(O)cc3)n1)CN(Cc1ccc(N(C)C)cc1)CC2,i,79.4µM,i,i,i

# Compound activity as filed in PubChem.
